Bioassay records (PubChem BioAssay)
HT1080-NT tox: kills 2HG-producing HT-1080-NT fibrosarcoma cells. AID 686970. HT-1080-NT fibrosarcoma viability, CellTiter-Glo ATP luminescence, 48 h. 360,000 tested, 1.6% active. Potency, µM (series often up to 46.1 µM), without a hit: at the top dose activity, negative = less viability, actives largely listed as cytotoxic;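 note: NT is the 2HG producing partner of a matched IDH1 knockdown line; 0% = DMSO-treated cells and -100% = media-only wells without cells; nearly all actives have a fitted effect of over 55% in size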
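Viability by CellTiter-Glo luminescence after 48 h compound exposure at 37C of HT-1080-NT cells (750/well, RPMI, 5% FBS). % activity scaled between DMSO wells and medium-only wells, then curve-fitted and categorized by curve class.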
HepG2 viability: HepG2 cytotoxicity, counter-screen for TGF-b inhibitors. HepG2 CAGA-GFP viability, ATP luminescence, 18 h. Potency, µM (doses to about 46.1 µM), for the others: top-dose activity change, negative = cytotoxicity, usual class: cytotoxic. 410,000 tested, 0.76% active
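HepG2 CAGA-GFP cells (1000/well, DMEM with 1% FBS) received compound, then TGF-beta at 500 pg/mL final, and were incubated 18 hours at 37 degrees C. Viability was read by CellTiter-Glo luminescence. Media-only wells were set as complete cell-killing and DMSO as no toxicity.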
TDP1 cell CPT: DT40-hTDP1 cell growth loss with CPT. chicken DT40 Tdp1-/-;hTDP1 cells + 20 nM CPT, ATP luminescence, 48 h. AID 686979. 420,000 tested, 12% active. Potency, µM (top dose mostly 46.2 µM), without a hit: at the top dose activity change, negative = growth inhibition, actives largely listed as inhibitors; note: % is set by controls: 0 for no effect and ±100 for the full control effect; nearly all actives have a fitted effect of over 55% in size
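Chicken DT40 Tdp1-/- cells complemented with human TDP1, 400 cells/well, exposed to compounds plus 20 nM camptothecin for at least 48 h at 37 C; viability read as ATP content by CellTiter-Glo luminescence.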
HT1080 IDH1KD tx: HT-1080 IDH1 knockdown cell toxicity (counter line). HT-1080 IDH1 knockdown viability, ATP luminescence, 48 h. Potency, µM (titrated, usually from 46.1 µM), for inactives: top-dose activity, negative = toxicity, usual class: cytotoxic. 360,000 tested, 2% active. AID 686971;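 note: 0% = DMSO wells and -100% = cell-free medium wells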
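Viability of IDH1-knockdown HT-1080 fibrosarcoma cells was assessed by CellTiter-Glo after 48 h at 37 °C with titrated compound; concentration-effect curves were classified by fit quality and response size.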
TGFb SMAD3 inh: TGF-b pathway inhibition; Potency, µM (titrated, usually from 46.1 µM), for inactives: at the top dose activity, negative = inhibition, most hits filed as inhibitors; HepG2 CAGA-GFP TGF-b/SMAD3 reporter, GFP fluorescence, 18 h; TGF-beta stimulated, 500 pg/mL final; 410,000 tested, 1.2% active; note: % is set by controls: 0 for no effect and ±100 for the full control effect; nearly all actives have a fitted effect of over 65% in size
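First, reporter cells (HEPG2 CAGA-GFP) rested 2 h at 37 degrees C. Next, compounds were pinned in and TGF-beta added to 500 pg/mL final. After 18 h, GFP was imaged per cell and summed per well.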
TDP1 cell noCPT: qHTS for Inhibitors of human tyrosyl-DNA phosphodiesterase 1 (TDP1): qHTS in cells in absence of CPT. DT40 Tdp1-/- hTDP1 cells, no CPT, ATP luminescence, 48 h. Potency, µM (top dose mostly 46.2 µM), without a hit: top-dose activity change, negative = growth inhibition, most hits filed as inhibitors. 420,000 tested, 15% active. AID 686978, 2013; note: % is set by controls: 0 for no effect and ±100 for the full control effect; nearly all actives have a fitted effect of over 55% in size
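Luminescent ATP content (CellTiter-Glo) served as the growth readout. Knockout chicken DT40 cells expressing human TDP1 were exposed to compounds without camptothecin for a minimum 48 hr at 37 °C.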
Numbers without * were called inactive; ? = inconclusive; . = no result shown; [ ] = remark or other dose. This is a sample that favours compounds with a hit; in the whole collection about 17% have one here. Calls come from the whole dose curve; as a rule, active = well fitted curve in the direction sought with a large enough effect; inconclusive = small, poorly fitted or top-dose-only effect, or another doubt; inactive = no such curve, though single readings can be large; an effect the other way counts as inactive or inconclusive. Potency is the fitted concentration of half-maximal effect.

SMILES	HT1080-NT tox	HepG2 viability	TDP1 cell CPT	HT1080 IDH1KD tx	TGFb SMAD3 inh	TDP1 cell noCPT
O=c1cc(CCl)nc(Cc2c(Cl)cccc2Cl)[nH]1	23µM*	-33%	?	26µM*	-9%	?
CCCc1cc(=O)[nH]c(Nc2ccc3c(c2)OCCO3)n1	1%	7%	-4%	3%	14%	-26%
Cc1ccc2c(C)ccnc2c1	.	-18%	10µM*	.	?	7.1µM*
CCCCNC(=O)c1sc2nc(C)cc(COC)c2c1-n1cccc1	11%	-34%	16µM*	-5%	?	26µM*
CCOC(=O)[C@]12CCC=C1N(CCC1=CCCCC1)C(=O)[C@H](CC(=O)NCCCCc1ccccc1)C2	?	.	?	?	.	21µM*
CC1=C(C(=O)N(C)C)CC(CC(=O)NCCCN(C)C)C(=O)N1Cc1ccc(C(C)(C)C)cc1 (stereo not drawn)	-16%	-3%	-6%	-1%	10%	1%
COc1ccc(NC(=O)C2CCCN2S(=O)(=O)c2ccc3nc(-c4ccccc4)[nH]c3c2)cc1 (stereo not drawn)	.	-10%	.	.	-3%	.
CCCS(=O)(=O)NC(=O)C1(C)CCN(C(=O)c2ccc(OC)cc2OC)C1 (stereo not drawn)	22%	-1%	-4%	6%	21%	0%
C[C@@H]1C[C@H]2[C@@H]3CCC4=CC(=O)C=C[C@]4(C)[C@@]3(F)C(O)C[C@]2(C)[C@@]1(O)C(=O)CO (stereo partly drawn)	.	5%	5%	.	6%	-26%
CCOC(=O)c1c(NC(=O)C2=C(C)NC(=S)NC2c2ccc(F)cc2F)sc(C)c1C (stereo not drawn)	-16%	-26%	?	?	?	?
COc1cc(NC(=O)Cn2cnc3c(NCc4ccccc4)ncnc32)cc(OC)c1OC	-25%	-3%	3%	-20%	9%	3%
CCOC(=O)N1CCN(C(=O)CS(=O)Cc2nc(-c3ccc(OC)c(OC)c3)oc2C)CC1 (stereo not drawn)	-1%	-9%	11%	-2%	-6%	-16%
CCc1c(C)c2cc(Cl)c(O)c(CN3CCCC3)c2oc1=O	6%	2%	-27%	2%	9%	-17%
COc1ccc(C2/C(=C(/O)c3ccc(F)cc3)C(=O)C(=O)N2c2ccccn2)cc1OC (stereo not drawn)	7%	0%	?	4%	-1%	23µM*
Cc1ccc(-c2[nH]c3cc(C(=O)NCCCn4ccnc4)ccc3c(=O)c2O)cc1	-2%	-14%	5%	9%	-3%	2%
O=[N+]([O-])c1cccc(/C=N/Nc2nnc(-c3ccccc3)c(-c3ccccc3)n2)c1	3%	5%	9.2µM*	-2%	4%	9.2µM*
CCN(Cc1ccccc1)C(=O)CCS(=O)(=O)c1ccc2c(c1)NC(=O)CO2	-3%	-12%	?	23%	0%	5%
COc1ccccc1CNC(=O)C1CCN(S(=O)(=O)c2ccc(-n3cnnn3)cc2)CC1	4%	-4%	3%	-3%	-9%	-10%
COc1ccc(CNC(=O)Cn2c(-c3ccccc3)cc(C(C)=O)c2C)cc1OC	.	-2%	10µM*	.	-12%	?
CC(C)CN(C(=O)c1ccc(C(F)(F)F)cc1)c1c(N)n(CC(C)C)c(=O)[nH]c1=O	-8%	-26%	4%	-6%	-3%	-3%
CCN(CC)C(=O)c1ccc(Oc2ccc([N+](=O)[O-])cc2Cl)cc1	-1%	1%	?	-12%	-4%	16µM*
CCOC(=O)C1(CCOc2ccccc2)CCN(Cc2ccc(OC)c(COC)c2)CC1	?	-34%	18µM*	13µM*	?	18µM*
O=C(N/N=C/c1ccccn1)c1cccc([N+](=O)[O-])c1	-24%	-26%	?	?	-30%	16µM*
CCn1c(-c2ccccc2)c(C(=O)CCl)c2ccccc21	?	9%	3.7µM*	21µM*	3%	2.6µM*
COc1cccc(CC2(CO)CCCN(Cc3cn(C)c4ccccc34)C2)c1 (stereo not drawn)	-8%	-44%	21µM*	-7%	?	23µM*
SMILES	HT1080-NT tox	HepG2 viability	TDP1 cell CPT	HT1080 IDH1KD tx	TGFb SMAD3 inh	TDP1 cell noCPT
O=C1c2ccccc2C(=O)N1CCc1c(-c2[nH]c3ccccc3c2CCN2C(=O)c3ccccc3C2=O)[nH]c2ccccc12	8%	-15%	21µM*	13%	-2%	18µM*
COc1cc(/C=C2/CC/C(=C/c3ccc(O)c(OC)c3)C2=O)ccc1O	18µM*	-33%	21µM*	21µM*	-7%	?
CCNC(=S)N(CCc1c(C)[nH]c2ccc(C)cc12)Cc1cccs1	?	-18%	?	?	?	?
COc1ccc(S(=O)(=O)Nc2noc3ccccc23)cc1	8%	2%	-5%	0%	-2%	-11%
CCN(CC)S(=O)(=O)c1ccc2c(c1)c(=O)c(C(=O)N1CCN(c3cccc(C)c3)C(C)C1)cn2C (stereo not drawn)	.	-24%	-26%	.	?	?
Cc1nc2c(C#N)c(C)[nH]n2c(=O)c1Cc1ccccc1	1%	3%	-18%	12%	-9%	-9%
Cc1cc(NC(=O)N2CCC(CN3CCCCCC3)CC2)ccc1Br	.	-19%	?	.	-2%	?
Cc1ccc(C(=O)Nc2nc3ccc(S(C)(=O)=O)cc3s2)o1	21µM*	-81%	10µM*	?	-14%	12µM*
Cc1ccc2c(c1)C1CN(C)CCC1N2C(=S)NC(=O)c1ccc(Br)cc1 (stereo not drawn)	1%	-20%	9.2µM*	-26%	-26%	?
CC1(C(=O)Nc2ccc(Cl)c(Cl)c2)CCN1C(=O)CC(c1ccccc1)c1ccccc1 (stereo not drawn)	?	-32%	18µM*	?	?	23µM*
COCCNC(=O)C1CCCN(C(=O)c2csc3ccccc23)CC1 (stereo not drawn)	-1%	1%	4%	23%	22%	10%
CCCn1c(=NC(=O)CCS(=O)(=O)c2ccccc2)sc2cc(S(N)(=O)=O)ccc21	-1%	-71%	21µM*	-3%	0%	21µM*
COc1ccc2[nH]cc(CCNc3ccnc(-c4ccccc4C)n3)c2c1	.	.	21µM*	.	.	?
CN(C)S(=O)(=O)c1cccc(NC(=S)N2CCc3ccccc32)c1	-1%	-28%	?	-4%	?	?
COCCCNC(=S)N1CCCN(c2nc3cc(C)ccc3cc2C#N)CC1	0%	-9%	?	-1%	?	?
